# This is part of a sample that, as a whole, favours compounds with a hit. Of some 79,000 tested, about 15% had one in any assay. Values without a mark were called inactive. Activity calls are given as the source filed them. Cut-off read from the data, not from the text of the source: active = growth inhibition above about 70%; inactive = the rest.
# Key:
# [1] = NCI Yeast Anticancer Drug Screen. Data for the rad52 strain (AID 147);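 note: 0% = growth of vehicle-treated control cultures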; details: S. cerevisiae rad52 mutant growth inhibition, hits give high values
# How it was run: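 Inhibition of yeast growth, referenced to vehicle controls, was the measured output for a strain with defective DNA damage repair.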
# [2] = NCI Yeast Anticancer Drug Screen. Data for the wt1 strain (AID 149);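 note: 0% = growth of vehicle-treated wt1 cultures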; details: S. cerevisiae wt1 strain (SPY 50644) growth inhibition, hits give high values
# How it was run: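 Growth inhibition read against vehicle controls after compound exposure of the wt1 yeast strain.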
# [3] = NCI Yeast Anticancer Drug Screen. Data for the rad50EPP+ strain (AID 151);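 note: 0% = growth of vehicle-treated control cultures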; details: S. cerevisiae rad50 mutant strain, hits give high values
# How it was run: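 Genetically defined yeast (rad50EPP+, DNA damage repair alteration) is grown with compound, and inhibition of growth is expressed relative to vehicle-treated controls.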
# [4] = NCI Yeast Anticancer Drug Screen. Data for the mgt1 strain (AID 153); details: S. cerevisiae mgt1 mutant growth inhibition, hits give high values
# How it was run: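 In the mgt1 strain, test compounds were added and growth inhibition was determined relative to vehicle-treated controls.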
# [5] = NCI Yeast Anticancer Drug Screen. Data for the rad50 strain (AID 155);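 note: 0% = growth of vehicle-only cultures of the same strain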; details: S. cerevisiae rad50 strain growth inhibition, hits give high values
# How it was run: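 Readout: growth inhibition relative to vehicle-treated cultures. Compound exposure was carried out in a genetically defined yeast strain deficient in DNA damage repair.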
# [6] = NCI Yeast Anticancer Drug Screen. Data for the mec2-1 strain (AID 157); details: S. cerevisiae mec2-1 strain, hits give high values
# How it was run: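 Each compound was tested on mec2-1 yeast, a strain altered in DNA damage repair or cell cycle control. Growth inhibition is reported relative to vehicle.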
# [7] = NCI Yeast Anticancer Drug Screen. Data for the rad14 strain (AID 159);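 note: 0% = growth of vehicle-treated control cultures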; details: S. cerevisiae rad14 strain growth inhibition, hits give high values
# How it was run: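 Growth inhibition vs vehicle controls; genetically altered yeast strain (DNA damage repair defect) treated with test compounds.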
# [8] = NCI Yeast Anticancer Drug Screen. Data for the sgs1 mgt1 strain (AID 161);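 note: 0% = growth of cultures given vehicle only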; details: S. cerevisiae sgs1 mgt1 strain, hits give high values
# How it was run: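 Inhibition of yeast growth, normalised to vehicle-treated controls, is reported for a strain bearing genetic alterations in DNA damage repair.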
# [9] = NCI Yeast Anticancer Drug Screen. Data for the CLN2oe strain (AID 163);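 note: 0% = growth of vehicle-only control cultures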; details: S. cerevisiae CLN2oe strain, hits give high values
# How it was run: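 First, the altered yeast strain was treated with each compound; second, its growth was measured; finally, inhibition was derived by comparison with vehicle controls.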
# [10] = NCI Yeast Anticancer Drug Screen. Data for the cln2 rad14 strain (AID 165);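 note: 0% = growth equal to vehicle treated cultures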; details: S. cerevisiae cln2 rad14 strain, hits give high values
# How it was run: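 Test compounds were added to cln2 rad14 yeast cultures; inhibition of growth was then determined by comparison with vehicle treatment.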
# [11] = NCI Yeast Anticancer Drug Screen. Data for the bub3 strain (AID 167); details: S. cerevisiae bub3 mutant strain, hits give high values
# How it was run: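 Readout: yeast growth inhibition, expressed relative to vehicle-only wells. The test organism is a mutant strain from a panel with lesions in DNA repair or checkpoint genes.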
# [12] = NCI Yeast Anticancer Drug Screen. Data for the wt2 strain (AID 169);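 note: 0% = growth of vehicle-treated yeast cultures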; details: S. cerevisiae wt2 strain growth inhibition, hits give high values
# How it was run: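 The panel's yeast strains carry defined changes in DNA repair or cell cycle genes. Each strain is grown with compound, and growth loss is scored relative to vehicle.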
# [13] = NCI Yeast Anticancer Drug Screen. Data for the sgs1 strain (AID 173);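 note: 0% = growth of vehicle-only control cultures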; details: S. cerevisiae sgs1 mutant, hits give high values
# How it was run: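 Vehicle-treated cultures served as reference for growth inhibition of a yeast strain altered in DNA damage repair or cell cycle control after compound exposure.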
# [14] = NCI Yeast Anticancer Drug Screen. Data for the mlh1 rad18 strain (AID 175); details: S. cerevisiae mlh1 rad18 strain growth inhibition, hits give high values
# How it was run: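 Inhibition values reflect reduced growth of mutant yeast versus vehicle-treated controls following compound exposure; the mutations affect DNA damage repair.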
# [15] = NCI Yeast Anticancer Drug Screen. Data for the rad18 strain (AID 177); details: S. cerevisiae rad18 mutant growth inhibition, hits give high values
# How it was run: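 Steps: expose repair-mutant yeast to compound; measure growth; express as inhibition relative to vehicle control.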
# [16] = at 5.0 µM (retest, dose inferred, filed as 0.5)
# [17] = at 50.0 µM (retest, dose inferred, filed as 5.0)
smiles,measurement,setting,value
CCN(CC)CCNc1ccc2nc(C)n3c4ccc(O)cc4c(=O)c1c23,growth inhibition,[1]; at 1.2 µM,40%
same,growth inhibition,[1]; at 3.7 µM,74% (active)
same,growth inhibition,[1]; at 11.0 µM,89% (active)
same,growth inhibition,[1]; at 33.0 µM,91% (active)
same,growth inhibition,[1]; at 100.0 µM,93% (active)
same,growth inhibition,[2]; at 1.2 µM,-2%
same,growth inhibition,[2]; at 3.7 µM,-4%
same,growth inhibition,[2]; at 11.0 µM,-2%
same,growth inhibition,[2]; at 33.0 µM,0%
same,growth inhibition,[2]; at 100.0 µM,2%
same,growth inhibition,[3]; at 1.2 µM,5%
same,growth inhibition,[3]; at 3.7 µM,15%
same,growth inhibition,[3]; at 11.0 µM,24%
same,growth inhibition,[3]; at 33.0 µM,38%
same,growth inhibition,[3]; at 100.0 µM,39%
same,growth inhibition,[4]; at 1.2 µM,3%
same,growth inhibition,[4]; at 3.7 µM,0%
same,growth inhibition,[4]; at 11.0 µM,3%
same,growth inhibition,[4]; at 33.0 µM,1%
same,growth inhibition,[4]; at 100.0 µM,2%
same,growth inhibition,[5]; at 1.2 µM,42%
same,growth inhibition,[5]; at 3.7 µM,73% (active)
same,growth inhibition,[5]; [16],91% (active)
same,growth inhibition,[5]; at 11.0 µM,84% (active)
same,growth inhibition,[5]; at 33.0 µM,91% (active)
same,growth inhibition,[5]; [17],91% (active)
same,growth inhibition,[5]; at 50.0 µM,-0.45%
same,growth inhibition,[5]; at 100.0 µM,92% (active)
same,growth inhibition,[6]; at 1.2 µM,-1%
same,growth inhibition,[6]; at 3.7 µM,10%
same,growth inhibition,[6]; [16],15%
same,growth inhibition,[6]; at 11.0 µM,3%
same,growth inhibition,[6]; at 33.0 µM,14%
same,growth inhibition,[6]; [17],15%
same,growth inhibition,[6]; at 50.0 µM,26.9%
same,growth inhibition,[6]; at 100.0 µM,28%
same,growth inhibition,[7]; at 1.2 µM,-1%
same,growth inhibition,[7]; at 3.7 µM,2%
same,growth inhibition,[7]; at 11.0 µM,3%
same,growth inhibition,[7]; at 33.0 µM,8%
same,growth inhibition,[7]; at 100.0 µM,13%
same,growth inhibition,[8]; [16],18%
same,growth inhibition,[8]; [17],18%
same,growth inhibition,[8]; at 50.0 µM,0.15%
same,growth inhibition,[9]; at 1.2 µM,-1%
same,growth inhibition,[9]; at 3.7 µM,2%
same,growth inhibition,[9]; at 11.0 µM,-1%
same,growth inhibition,[9]; at 33.0 µM,3%
same,growth inhibition,[9]; at 100.0 µM,-2%
same,growth inhibition,[10]; [16],28%
same,growth inhibition,[10]; [17],28%
same,growth inhibition,[10]; at 50.0 µM,18.6%
same,growth inhibition,[11]; at 1.2 µM,-3%
same,growth inhibition,[11]; at 3.7 µM,-19%
same,growth inhibition,[11]; [16],39%
same,growth inhibition,[11]; at 11.0 µM,-1%
same,growth inhibition,[11]; at 33.0 µM,-5%
same,growth inhibition,[11]; [17],39%
same,growth inhibition,[11]; at 50.0 µM,-3.85%
same,growth inhibition,[11]; at 100.0 µM,3%
same,growth inhibition,[12]; at 1.2 µM,0%
same,growth inhibition,[12]; at 3.7 µM,1%
same,growth inhibition,[12]; at 11.0 µM,0%
same,growth inhibition,[12]; at 33.0 µM,1%
same,growth inhibition,[12]; at 100.0 µM,5%
same,growth inhibition,[13]; at 1.2 µM,0%
same,growth inhibition,[13]; at 3.7 µM,-1%
same,growth inhibition,[13]; at 11.0 µM,1%
same,growth inhibition,[13]; at 33.0 µM,4%
same,growth inhibition,[13]; at 100.0 µM,5%
same,growth inhibition,[14]; [16],6%
same,growth inhibition,[14]; [17],6%
same,growth inhibition,[14]; at 50.0 µM,78.4% (active)
same,growth inhibition,[15]; at 1.2 µM,0%
same,growth inhibition,[15]; at 3.7 µM,0%
same,growth inhibition,[15]; at 11.0 µM,-4%
same,growth inhibition,[15]; at 33.0 µM,-13%
same,growth inhibition,[15]; at 100.0 µM,-22%
O=[N+]([O-])c1ccc2nc(=S)[nH]n2c1,growth inhibition,[1]; at 1.2 µM,-3%
same,growth inhibition,[1]; at 3.7 µM,-2%
same,growth inhibition,[1]; at 11.0 µM,-2%
same,growth inhibition,[1]; at 33.0 µM,10%
same,growth inhibition,[1]; at 100.0 µM,65%
same,growth inhibition,[2]; at 1.2 µM,-3%
same,growth inhibition,[2]; at 3.7 µM,-2%
same,growth inhibition,[2]; at 11.0 µM,-7%
same,growth inhibition,[2]; at 33.0 µM,-8%
same,growth inhibition,[2]; at 100.0 µM,41%
same,growth inhibition,[3]; at 1.2 µM,0%
same,growth inhibition,[3]; at 3.7 µM,6%
same,growth inhibition,[3]; at 11.0 µM,20%
same,growth inhibition,[3]; at 33.0 µM,46%
same,growth inhibition,[3]; at 100.0 µM,87% (active)
same,growth inhibition,[4]; at 1.2 µM,0%
same,growth inhibition,[4]; at 3.7 µM,-4%
same,growth inhibition,[4]; at 11.0 µM,-4%
same,growth inhibition,[4]; at 33.0 µM,-8%
same,growth inhibition,[4]; at 100.0 µM,1%
same,growth inhibition,[5]; at 1.2 µM,-4%
same,growth inhibition,[5]; at 3.7 µM,-1%
same,growth inhibition,[5]; [16],-130%
same,growth inhibition,[5]; at 11.0 µM,13%
same,growth inhibition,[5]; at 33.0 µM,19%
same,growth inhibition,[5]; [17],94% (active)
same,growth inhibition,[5]; at 50.0 µM,58.6%
same,growth inhibition,[5]; at 100.0 µM,98% (active)
same,growth inhibition,[6]; at 1.2 µM,1%
same,growth inhibition,[6]; at 3.7 µM,-1%
same,growth inhibition,[6]; [16],-42%
same,growth inhibition,[6]; at 11.0 µM,-5%
same,growth inhibition,[6]; at 33.0 µM,0%
same,growth inhibition,[6]; [17],-7%
same,growth inhibition,[6]; at 50.0 µM,24.1%
same,growth inhibition,[6]; at 100.0 µM,34%
same,growth inhibition,[7]; at 1.2 µM,3%
same,growth inhibition,[7]; at 3.7 µM,-1%
same,growth inhibition,[7]; at 11.0 µM,6%
same,growth inhibition,[7]; at 33.0 µM,12%
same,growth inhibition,[7]; at 100.0 µM,59%
same,growth inhibition,[8]; [16],-58%
same,growth inhibition,[8]; [17],22%
same,growth inhibition,[8]; at 50.0 µM,23.9%
same,growth inhibition,[9]; at 1.2 µM,-2%
same,growth inhibition,[9]; at 3.7 µM,-2%
same,growth inhibition,[9]; at 11.0 µM,-4%
same,growth inhibition,[9]; at 33.0 µM,-5%
same,growth inhibition,[9]; at 100.0 µM,36%
same,growth inhibition,[10]; [16],-59%
same,growth inhibition,[10]; [17],2%
same,growth inhibition,[10]; at 50.0 µM,-7.5%
same,growth inhibition,[11]; at 1.2 µM,-9%
same,growth inhibition,[11]; at 3.7 µM,-8%
same,growth inhibition,[11]; [16],-71%
same,growth inhibition,[11]; at 11.0 µM,-5%
same,growth inhibition,[11]; at 33.0 µM,-5%
same,growth inhibition,[11]; [17],76% (active)
same,growth inhibition,[11]; at 50.0 µM,-6.7%
same,growth inhibition,[11]; at 100.0 µM,65%
same,growth inhibition,[12]; at 1.2 µM,-2%
same,growth inhibition,[12]; at 3.7 µM,-1%
same,growth inhibition,[12]; at 11.0 µM,-2%
same,growth inhibition,[12]; at 33.0 µM,-3%
same,growth inhibition,[12]; at 100.0 µM,12%
same,growth inhibition,[13]; at 1.2 µM,0%
same,growth inhibition,[13]; at 3.7 µM,-2%
same,growth inhibition,[13]; at 11.0 µM,-5%
same,growth inhibition,[13]; at 33.0 µM,0%
same,growth inhibition,[13]; at 100.0 µM,47%
same,growth inhibition,[14]; [16],-133%
same,growth inhibition,[14]; [17],78% (active)
same,growth inhibition,[14]; at 50.0 µM,46.1%
same,growth inhibition,[15]; at 1.2 µM,-2%
same,growth inhibition,[15]; at 3.7 µM,0%
same,growth inhibition,[15]; at 11.0 µM,2%
same,growth inhibition,[15]; at 33.0 µM,7%
same,growth inhibition,[15]; at 100.0 µM,60%
